About 83,000 compounds went through this panel and 20% of them were active in at least one assay; those are over-represented in the sample as a whole.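 48-hour exposure, single concentration, 96-well plates; percent growth endpoint where 0 means no net growth. Active: below 10.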 Activity calls are given as the source filed them.
Columns and labels:
Assay in all cases: NCI-60 one-dose screen, 48 h (100 = growth as untreated, 0 = no growth, -100 = all killed)
Details in all cases: 10 µM unless noted
[1] = tested on: NCI-H23 lung
[2] = tested on: NCI-H226 lung
[3] = tested on: NCI-H322M lung
[4] = tested on: HOP-62 NSCLC
[5] = tested on: NCI-H460 lung
[6] = tested on: HOP-92 NSCLC
[7] = tested on: NCI-H522 lung
[8] = tested on: A549/ATCC NSCLC
[9] = tested on: 786-0 renal
[10] = tested on: COLO 205 colon

Measured: growth

Cc1cc([C@@H](C)Nc2ccccc2C(=O)O)c2nc(N3CCOCC3)cc(=O)n2c1
inactive: [1] 54.8% | [2] 55.4% | [3] 39.9% | [4] 37.5% | [5] 22.6% | [6] 13.7% | [7] 42.3% | [8] 32% | [9] 18.6%

CCOC(=O)C1=C(C)N=C2Sc3cccc(OC)c3N2[C@H]1c1ccccn1
inactive: [1] 86.9% | [2] 84.9% | [3] 96.4% | [4] 80.6% | [5] 105% | [6] 93.3% | [7] 81.2% | [8] 94% | [9] 113%

C=CCCCOC1[C@H](OCc2ccccc2)C(OCc2ccccc2)C(OC)O[C@@H]1CNC(=O)c1cccc(I)c1 (stereo partly drawn)
inactive: [1] 44.2% | [2] 66.5% | [3] 70.3% | [4] 77.7% | [6] 67.2% | [7] 42.1% | [8] 27.2% | [9] 39.5% | [10] 36.9%
active: [5] -7.83%

CCN1/C(=C/C=C/c2n(-c3ccccc3)c3ccc(-c4nc5ccccc5s4)cc3[n+]2CC)N(c2ccccc2)c2ccc(-c3nc4ccccc4s3)cc21
inactive: [3] 14.5%
active: [1] -0.899% | [2] 0.213% | [4] -7.25% | [5] -1.59% | [6] 1.91% | [7] -0.409% | [8] 3.13% | [9] 3.99%

COc1cnc2c(c1)C(=O)c1c-2n(CCCN2CCC(O)CC2)c(=O)c2cc(Cl)ccc12
active: [5] -60.8% | [8] -65.8% | [9] 4.34%
inactive: [1] 11.8% | [2] 39.3% | [3] 46.4% | [4] 23.6% | [6] 77.3% | [7] 32.4% | [10] 47.1%

CCc1cc2c(cc1N1CCC(N3CCOCC3)CC1)C(C)(C)c1[nH]c3cc(C#N)ccc3c1C2=O
active: [2] -35% | [3] -12.5% | [4] -61.7% | [5] 1.34% | [6] -10.9% | [7] -38.5% | [8] 7.92% | [9] -45.7%
inactive: [1] 14.5%

Cc1nn(-c2ccccc2)c2c1N=c1s/c(=C\c3cn(-c4ccccc4)nc3-c3ccc(Cl)cc3)c(=O)n1C(C)N2 (stereo not drawn)
inactive: [1] 79.4% | [2] 93.2% | [3] 113% | [4] 102% | [5] 93% | [6] 66.7% | [7] 10.2% | [8] 87.8% | [9] 77.1%

C/C=C/C=N/NC(=S)Nc1ccccc1
inactive: [1] 90.7% | [2] 95.8% | [3] 90.6% | [4] 86% | [5] 112% | [6] 93% | [7] 82.7% | [8] 79.4% | [9] 106%

CCOc1cc2ncc(C#N)c(Nc3ccc(F)c(Cl)c3)c2cc1NC(=O)/C=C/CN(C)C
active: [1] -28.5% | [2] -56.5% | [3] 0.98% | [4] -27.7% | [5] -44% | [6] -30% | [7] -57.5% | [8] -30.6% | [9] -68.5%

CCN(CCO)CCCOc1ccc2c(Nc3cc(CC(=O)Nc4cccc(F)c4)[nH]n3)ncnc2c1
inactive: [1] 29.2% | [2] 63.9% | [3] 14.4% | [4] 35.7% | [5] 22.6% | [6] 23.2% | [7] 22.9% | [8] 23.9% | [9] 66.1%

CCN(CC)C(=O)C[N+](C)(C)CCOC(c1ccccc1)c1ccccc1
inactive: [1] 95.2% | [2] 102% | [3] 104% | [4] 103% | [5] 109% | [6] 113% | [7] 105% | [8] 101% | [9] 102% | [10] 112%

O=c1[nH]c([C@@H]2CCCN2)nc2c1oc1ccc(Cl)cc12
inactive: [1] 60.7% | [2] 51.8% | [3] 56% | [4] 47.2% | [5] 34.4% | [6] 39.8% | [7] 24.7% | [8] 37.9% | [9] 84.4%

COC(=O)[C@]12CC[C@@H](C)[C@H](C)[C@@H]1C1=CC[C@@H]3[C@@]4(C)C(c5cnco5)=C[C@@](C)(CO)C4=CC[C@@]3(C)[C@]1(C)CC2
inactive: [1] 47.8% | [2] 60% | [3] 86.5% | [4] 93.7% | [6] 41.8% | [7] 33.9% | [8] 47.1% | [9] 70.5%
active: [5] 8.07%

Cc1cn(-c2cc(NC(=O)c3ccc(C)c(Nc4nccc(-c5cccnc5)n4)c3)cc(C(F)(F)F)c2)cn1
inactive: [1] 49.2% | [2] 67.1% | [3] 69.3% | [4] 47.5% | [5] 63.7% | [6] 70.7% | [7] 41.5% | [8] 45.5% | [9] 71.4%

Cc1cc(C(=O)Nc2cc(Oc3ccc4nc(NC(=O)C5CC5)cn4n3)ccc2C)n(C)n1
active: [6] -25.6%
inactive: [1] 24.7% | [2] 43.3% | [3] 15.8% | [4] 14.4% | [5] 18.9% | [7] 14.1% | [8] 11% | [9] 51.9%

CCc1nc2cc(F)c(/C=C/C(=O)NO)cc2c(=O)n1CCc1ccccc1
active: [4] 5.35% | [5] 7.49% | [7] -7.46% | [9] -5.29% | [10] -23.3%
inactive: [1] 25.9% | [2] 32.7% | [3] 23.1% | [6] 15.5% | [8] 14.9%

Cc1cc2c(-c3nc4ccccn4c3Nc3cccc4ccccc34)c(O)c(O)cc2c(O)c1-c1c(C)cc2c(-c3nc4ccccn4c3Nc3cccc4ccccc34)c(O)c(O)cc2c1O
active: [5] 3.9% | [6] 9.86%
inactive: [1] 12.4% | [2] 46.6% | [3] 59.4% | [4] 37.9% | [7] 32% | [8] 16.1% | [9] 68%

Cc1cccc(NC(=O)[C@@H]2c3ccccc3C(=O)N(c3ccc(Cl)cc3)[C@H]2c2ccc(Cl)cc2)n1
inactive: [1] 57.9% | [2] 55.1% | [3] 80.8% | [4] 53.1% | [5] 52.5% | [6] 42% | [7] 38.7% | [8] 23.6% | [9] 61.2%

Cn1c(=O)c(F)c(Nc2ccc(I)cc2F)c2c(=O)n(C[C@@H](O)CO)cnc21
inactive: [1] 21.5% | [2] 52.5% | [3] 14% | [4] 22.5% | [5] 62.3% | [7] 41.4% | [8] 19.2% | [9] 58.3%
active: [6] -23.8%

CC(C)(O)CC(=O)NCCn1ccc2ncnc(Nc3ccc(Oc4cccc(C(F)(F)F)c4)c(Cl)c3)c21
active: [3] -2.67% | [4] -12.2% | [6] -23.1% | [7] -20.4% | [8] 1.14%
inactive: [1] 20% | [2] 26.1% | [5] 11.1% | [9] 22.6%

CN1CCN(CC(=O)Nc2ccc(-c3nc4ccccc4s3)cc2)CC1
inactive: [1] 82.2% | [2] 96.2% | [3] 77.9% | [4] 87.3% | [5] 84.7% | [6] 35.7% | [7] 58.9% | [8] 88.6% | [9] 78.7%

COc1cc(-c2nc(C(=O)Nc3ccc(C)cc3)nn2-c2ccc(F)c(F)c2)cc(OC)c1OC
inactive: [1] 97.1% | [2] 102% | [3] 96% | [4] 86% | [5] 106% | [6] 114% | [7] 48% | [8] 96.2% | [9] 98.6% | [10] 95.8%

Cc1ccc(-c2cc3c(SCC(=O)Nc4cc(C(F)(F)F)ccc4Cl)nccn3n2)cc1
inactive: [1] 74.2% | [2] 54% | [3] 31% | [4] 43.3% | [5] 14.2% | [6] 28.6% | [7] 42.7% | [8] 36% | [9] 54.7%

Cc1cc2c(F)c(Oc3ncnn4cc(OC[C@@H](C)OC(=O)[C@H](C)N)c(C)c34)ccc2[nH]1
inactive: [1] 27.6% | [2] 50.2% | [3] 41.1% | [4] 34.8% | [5] 38.7% | [6] 39.2% | [7] 58.1% | [8] 35.8% | [9] 72.3%

O=C(NC[C@H](O)CO)c1ccncc1Nc1ccc(I)cc1F
inactive: [1] 15.9% | [2] 50.2% | [3] 19.8% | [4] 23.7% | [5] 53.2% | [7] 51.6% | [8] 32.2% | [9] 70.2%
active: [6] -25.4%

COc1ccc2c(OCc3nnc4ccc(-c5ccccc5)nn34)ccnc2c1
inactive: [1] 70.2% [2.5 µM] | [2] 84.7% [2.5 µM] | [3] 92% [2.5 µM] | [4] 77.5% [2.5 µM] | [5] 110% [2.5 µM] | [6] 98.7% [2.5 µM] | [7] 85.8% [2.5 µM] | [8] 94.1% [2.5 µM] | [9] 93.7% [2.5 µM]

C[C@@H]1COC(Nc2ccc3ncnc(Nc4ccc(OCc5nccs5)c(Cl)c4)c3c2)=N1
active: [7] 2.8%
inactive: [1] 46.8% | [2] 17.1% | [3] 20.1% | [4] 17.5% | [5] 57.9% | [6] 10.3% | [8] 40.3% | [9] 50%

Source: PubChem BioAssay (NCI)
